# In PubChem BioAssay (NCI):
# Compounds without any hit were thinned out: in the full panel of roughly 83,000, 20% have a hit.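 The test compound was applied at a single concentration to cells in 96-well plates for 48 hours, and percent growth was recorded.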 Unmarked numbers belong to inactive results. The source made the active and inactive calls. How the source made its calls: active means growth percent below 10; inactive means the rest.
# Test system: MDA-MB-468 breast
# Test: NCI-60 one-dose screen, 48 h (100 = growth as untreated, 0 = no growth, -100 = all killed)
# Conditions: 10 µM unless noted
row,Compound,growth
1,CN1CCN(C(=O)/C=C/c2ccc([N+](=O)[O-])o2)CC1,77.4%
2,CN1CCc2c(sc3nc4n(-c5ccc(Cl)cc5)c(=O)[nH]n4c(=O)c23)C1,114%
3,CCCCc1ccc2nc(NC(=O)OC)[nH]c2c1,22.3%
4,C=CCn1c(SCC(=O)Nc2ccc(C(=O)/C=C/c3ccc(Cl)cc3)cc2)nnc1-c1cc(-c2ccc(S(N)(=O)=O)cc2)nc2ccccc12,90.2%
5,O=C(NNc1ccccc1)C1CCCN1 (stereo not given),81%
6,COc1ccc(C(=O)c2c(N)c(C#N)cn2-c2ccc(Cl)cc2Cl)cc1,89.5%
7,OC(c1cc2c(Cl)cc(Cl)cc2c2cc(C(F)(F)F)ccc12)C1CCCCN1 (stereo not given),-89.1% (active)
8,Nc1ccc2c(c1)c(N)nn2C(=O)Nc1ccc(Cc2ccccc2)cc1,98.4%
9,CNC(=O)Nc1ccc(-c2nc(N3CCOCC3)nc3c2cnn3C2CCOCC2)cc1,-34.4% (active)
10,CC(C)(C)c1ccc(O)c(Br)c1,70.2%
11,C=C(C)[C@@H]1CC[C@]2(c3nnc(-c4ccncc4)o3)CC[C@]3(C)[C@H](CC[C@@H]4[C@@]5(C)CCC(=O)NC(C)(C)[C@@H]5CC[C@]43C)[C@@H]12,92.7%
12,Cn1ncc(CC(=O)O)c1-n1nnc2cc(Cl)ccc2c1=O,89.5%
13,C#CCOc1cc(/C=N/Nc2nc(-c3ccc(OC)cc3)cs2)ccc1O,43%
14,O=C1C=C(OCC=C(Cl)Cl)C(=O)c2ccccc21,41.5%
15,O=C(Cc1ccc(/C=C/C(=O)c2ncc[nH]2)cc1)Nc1ccc(Br)cc1,19.6%
16,COc1ccc(-c2cc(-c3cc(OC)c(OC)c(OC)c3)c(C#N)c(N3CCOCC3)n2)cc1O,76.7%
17,C#Cc1cccc(NC(=O)c2ccc(NC(=O)CCl)cc2)c1,-34.6% [8.25 µM] (active)
18,COc1cc(C(=O)c2cc(C(C)=O)c3c(C)cccn23)cc(OC)c1OC,81.8%
19,C/C(=N\Nc1ccc(Cl)cn1)c1ccc2ccccc2n1,-20.3% (active)
20,NNC(=O)CSc1nc2scc(-c3ccccc3)c2c(=O)n1-c1ccccc1,102%

row,Compound,growth
1,O=C(CCl)N1CCN(C/C=C/c2ccccc2)CC1,81%
2,O=c1c2cccc3c(N4CCOCC4)ccc(c32)c2nc3ccccc3n12,-63.5% (active)
3,CCOC(=O)c1ccc(NC(=O)Nc2nncs2)cc1,12.5%
4,COc1ccc(C(=O)NC(=O)Nc2ccc3c(c2)NC(=O)/C3=C\c2[nH]c(C)c(CCC(=O)O)c2C)c(F)c1,59.7%
5,CCOC(=O)CC(c1ccccc1)C(C#N)c1ccccc1 (stereo not given),101%
6,COc1cc(/C(C)=C(\c2ccc(Cl)cc2)c2ccc(OCCN(C)C)cc2)ccc1F,45.6%
7,COc1ccc(C(=O)Nc2nc(-c3ccc(Cl)cc3)cs2)cc1,95.9%
8,CCN1C(=O)N(CC)C2C1NN=c1s/c(=C\c3cccc([N+](=O)[O-])c3)c(=O)n12 (stereo not given),3.95% (active)
9,Cc1ccc2c(c1)C(C)Cc1c(ncnc1-n1cnc3cc(C)ccc31)N2C (stereo not given),9.76% (active)
10,CCCCN(CCCC)CCCCCCCCCCO,99.8%
11,CC(=O)Nc1ccc(CC#N)cc1Br,102%
12,Cc1cc(NC(=O)NC(=O)c2ccccc2N(C)C)ccc1Oc1ncc(Br)cn1,-2.54% (active)
13,O=C(/C=C/c1ccc(F)cc1)c1ccc(NC(=O)N2CCN(c3cc4c(cc3F)c(=O)c(C(=O)O)cn4C3CC3)CC2)cc1,68.3%
14,CC(C)C(=O)Nc1ccc(-c2nc(-c3cccc(O)c3)c(-c3ccnc(Br)c3)[nH]2)cc1,15.1%
15,CN1C(=O)/C(=C/C=C/c2ccco2)SC1=S,5.83% (active)
16,NCCCNc1nc2ccccc2c2c(=O)c3cc(F)cc(Cl)c3sc12,73.4%
17,CCCOc1nc(SCCC)nc2c1cnn2-c1ccccc1,106%
18,c1ncc2[nH]cnc2n1,96%
19,COC(=O)[C@]12CC[C@@H](C(C)=O)[C@@H]1[C@H]1CC[C@@H]3[C@@]4(C)C/C(=C/c5cccnc5)C(=O)C(C)(C)[C@@H]4CC[C@@]3(C)[C@]1(C)CC2,55.7%
20,COc1cc(C(=O)/C=C/c2cc(C(=O)c3cc(OC)c(OC)c(OC)c3)ccc2OC)ccc1N,-44.7% (active)
